Source: PubChem BioAssay (National Center for Advancing Translational Sciences (NCATS))
The list is not random: actives were taken first. Their share in the collection is about 3.7%.
A549 viability – kills or reduces viability of A549 cells in Nrf2 counter-screen. Potency, µM (top dose mostly 46 µM), most hits filed as inhibitors. actives 0.16% (n = 390,000). A549 ARE-Fluc cells, CellTiter-Fluor viability, 18-24 h
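Cytotoxicity counterscreen: CellTiter-Fluor fluorescence was measured in A549 ARE_Fluc cells after 18-24 h of compound exposure in a concentration series. The subsequent BugLite luminescent read reports ARE-luciferase activity.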
ELG1 repair inh – ELG1-dependent DNA repair inhibition | HEK293T ELG1-luciferase reporter, luminescence, 16 h; DNA damage induced by 5-fluorouridine | Potency, µM (top dose mostly 46.1 µM), most hits filed as inhibitors | actives 2.3% (n = 330,000); also: nearly all actives have a fitted effect of over 55% in size
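5-Fluorouridine DNA damage + compound/DMSO, 2,000 cells/well, 16 h, 37 °C/5% CO2. ONE-Glo, 30 min RT, luminescence. Readout = decrease in reporter signal.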
Nrf2 activator – Nrf2 pathway activation | AREc32 ARE-luciferase reporter (MCF7-derived line), luminescence, 24 h | Potency, µM (top dose mostly 46.1 µM), usual class: activators | actives 0.31% (n = 410,000) | AID 624171; also: nearly all actives have a fitted effect of over 65% in size
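For detection, Steady-Glo was added and plates sat 30 min at RT; before that, AREc32_Fluc cells grown overnight in OPTI-MEM/5% FBS had been treated with 23 nL compound for 24 hr at 37 deg C.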
Nrf2 inh – inhibitors of Nrf2 signaling; A549 ARE-Fluc reporter, luciferase luminescence, 18-24 h; Potency, µM (doses to about 46 µM), most hits filed as inhibitors; actives 2.1% (n = 360,000); AID 504444; also: nearly all actives have a fitted effect of over 60% in size
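In this cell-based qHTS, ARE-driven firefly luciferase in A549 cells reports Nrf2 activity; the luminescent signal after BugLite lysis is the measured value, with a prior CellTiter-Fluor read for cell health.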
Hits are given with their value; n = inactive; u = inconclusive; x = no result shown; [ ] = remark or other dose. Calls follow the shape of the dose curve; as a rule, active = well fitted curve in the direction sought with a large enough effect; inconclusive = small, poorly fitted or top-dose-only effect, or another doubt; inactive = no such curve, though single readings can be large; an effect the other way counts as inactive or inconclusive.

SMILES	A549 viability	ELG1 repair inh	Nrf2 activator	Nrf2 inh
COc1ccc(CNC(=O)CCCn2c(SCC#N)nc3cc4c(cc3c2=O)OCO4)cc1	n	23µM	n	n
Cc1ccc(C)c(C(=O)COc2ccc(C)nc2[N+](=O)[O-])c1	n	n	u	x
Nc1ccc(Cn2ccc3c4c(N)nc(N)nc4ccc32)cc1	n	x	n	0.82µM
COc1ccc(CNS(=O)(=O)c2cc(-c3cc(C)no3)ccc2C)cc1OC	n	23µM	n	n
N/C(=N\OC(=O)c1cccc(Cl)c1)c1cccnc1	n	u	u	u
Cc1cc(C)c(NS(=O)(=O)c2cc(-c3cnc(C4CC4)o3)ccc2C)c(C)c1	n	x	n	x
Cc1cc(C)cc(NC(=O)c2ccc(CN3CCc4ccccc4C3)cc2)c1	n	u	n	15µM
C=Cc1ccc(CSc2nnc(C)n3c2cc2occc23)cc1	n	x	n	18µM
CCN1CCN(C(c2ccccc2Cl)c2sc3nc(-c4ccco4)nn3c2O)CC1 (stereo not drawn)	n	x	n	x
O=C1NC2(CCCCC2)C(=O)N1Cc1cccc(C(F)(F)F)c1	n	9.2µM	n	n
O=C(Cc1ccc([N+](=O)[O-])cc1)c1c(O)cc(O)cc1O	n	n	n	n
CC(=O)N1c2ccc(S(=O)(=O)N3CCC(C(=O)N4CCN(c5cccc(C(F)(F)F)c5)CC4)CC3)cc2CC1C (stereo not drawn)	n	u	n	u
CCOC(=O)c1ccc(N2C(=O)c3[nH]nc(-c4ccccc4)c3C2c2ccc(CC)cc2)cc1 (stereo not drawn)	u	x	n	18µM
O=C(Nc1cccc(-n2cccn2)c1)C1CCCN(Cc2cccc(F)c2F)C1 (stereo not drawn)	n	u	n	u
COc1ccc(NC(=O)C2CCN(Cc3cnn(-c4ccccc4)c3-n3cccc3)CC2)cc1OC	n	x	n	n
COc1ccc(OC2CCN(S(=O)(=O)c3ccc(OC)cc3)CC2)cc1	n	14.6µM	n	u
CCOC(=O)N1CCN(S(=O)(=O)c2cc(OCC(=O)NC3CCCCC3)c(C)cc2Cl)CC1	n	18µM	n	u
Cc1c(C(=O)N2CCN(c3ccccc3)CC2)oc2c(F)cccc12	n	n	n	n
COC1=CC(=O)c2c(ccc3ncnc(N)c23)C1=O	7.3µM	x	n	4.6µM
O=S(=O)(Nc1nc2ccccc2nc1N1CCN(c2ccccc2F)CC1)c1ccc(Cl)cc1	u	18.4µM	n	23.1µM
Cc1ccc(C)c(NC(=O)Cn2nc(C)c3nn(-c4ccc(Cl)cc4)c(C)c3c2=O)c1	n	x	n	x
O=C(CNC(=O)c1ccccc1Cl)OC(C(=O)Nc1cc(C(F)(F)F)ccc1Cl)c1ccccc1 (stereo not drawn)	n	x	x	n
CCOc1ccc(-n2c(SCc3ccc(C(=O)OC)o3)nc3c([nH]c4ccccc43)c2=O)cc1	n	x	n	x
Cc1cc(C)n(-c2nc(NCC3CCCO3)c3c4c(sc3n2)COC(C)(C)C4)n1 (stereo not drawn)	n	18.4µM	n	n
Cc1c(P(=S)(c2ccccc2)c2ccccc2)c2ccccc2n1C(=O)NCc1ccc(F)cc1	n	x	x	u
SMILES	A549 viability	ELG1 repair inh	Nrf2 activator	Nrf2 inh
O=[N+]([O-])c1cc(Cl)ccc1N1CCN(c2ccccc2O)CC1	n	n	n	u
COCCn1c(C)cc(C(=O)CSc2ccc3ccccc3n2)c1C	n	u	n	u
O=C(Nc1ccc(Cl)c(S(=O)(=O)N2CCOCC2)c1)C1CCCC1	n	n	n	23µM
Cc1ccc(NS(=O)(=O)c2cccc(C(=O)NC3CCN(Cc4ccccc4)CC3)c2)c(C)c1	u	x	n	20.6µM
COc1ccc2c(Cl)c(C(=O)N/N=C/c3c(C)[nH]c4ccccc34)sc2c1	u	23µM	n	n
Cc1cc(N2CCN(C)CC2)nc2ccc(NC(=O)Nc3ccccc3Br)cc12	n	x	n	u
COc1ccc(Cl)cc1NC(=O)C(C)OC(=O)Cn1cc(C(F)(F)F)ccc1=O (stereo not drawn)	n	n	n	n
Cc1ccc(-n2cc(CNCCCn3ccnc3C)c(-c3ccc(F)cc3)n2)cc1	26µM	n	n	n
COc1ccc(N2CCN(C(=O)C(Cc3ccccc3)n3cccc3)CC2)cc1 (stereo not drawn)	n	n	n	n
Cc1[nH]n(-c2ccccc2)c(=O)c1/C=N/NC(=O)c1ccccc1F	n	2.3µM	n	u
